The structures appear in SMILES notation. Records with an inconclusive call do not appear. Calls of active or inactive are those of the source. Unless noted, calls come from the whole dose curve; as a rule, active = well fitted curve in the direction sought with a large enough effect in the repeat runs; inconclusive = weak or mixed curves; inactive = no such curve, though single readings can be large; an effect the other way counts as inactive or inconclusive.

Data on 25 compounds can be found in PubChem BioAssay (Tox21).

The target in assay [1] is Progesterone receptor (Homo sapiens) (UniProt P06401). In words: qHTS assay to identify small molecule agonists of the progesterone receptor (PR) signaling pathway (AID 1346784; calls by dose curve; note: nearly all actives have a fitted effect of over 30% in size). The method in brief:
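Fluorescence from LiveBLAzer B/G FRET substrate cleavage (2 hr, RT) reported PR activation in PR-UAS-bla HEK 293T cells treated 16 hr at 37C/5% CO2 with compounds; medium contained 2% charcoal-stripped FBS.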
A general note: In qHTS, concentration-response curves come from the screen itself.

For assay [2] the target is unchanged. Description: qHTS assay to identify small molecule antagonists of the progesterone receptor (PR) signaling pathway (AID 1346795; active = well fitted inhibition curve with a large enough effect in the signal ratio in the repeat runs, not every such curve was filed as active; the % refers to the signal ratio; note: potency is the fitted concentration of half-maximal effect). Put shortly:
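Fluorescence intensity measured 2 hr after adding beta-lactamase FRET substrate to PR-UAS-bla HEK293T cells that had been co-treated 16 hr with compound and 1 nM R5020 (final concentration) in 2% charcoal-stripped FBS.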

Assay [3] in a line: qHTS assay to identify small molecule agonists of the TGF-beta/Smad signaling pathway - cell viability counter screen (AID 1346829). Note: top concentration of the series differs between compounds; nearly all actives have a fitted effect of over 45% in size. The method in brief:
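Tox21 qHTS format: SBE-bla HEK 293T cells treated with DMSO-dissolved compounds for 5 hr; CellTiter-Glo luminescence after 30 min at room temperature.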

Assay [4] is described as follows: qHTS assay to identify small molecule agonists of the TGF-beta/Smad signaling pathway (AID 1346859; active = well fitted activation curve with a large enough effect in the signal ratio in the repeat runs, not every such curve was filed as active; the % refers to the signal ratio; note: series mostly up to about 77 µM). The method in brief:
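After overnight seeding, SBE-bla HEK 293T cells are dosed with compounds in DMSO and kept 5 hr at 37 C, 5% CO2. LiveBLAzer-type FRET substrate is then applied for 2 hr at room temperature.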

Assay [5] has as its target Thyrotropin-releasing hormone receptor (Homo sapiens) (UniProt P34981). In words: qHTS assay to identify small molecule antagonists of the thyrotropin-releasing hormone receptor (TRHR) signaling pathway (AID 1346877; active = well fitted inhibition curve with a large enough effect in the repeat runs, not every such curve was filed as active; note: series mostly up to about 51 µM). Put shortly:
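Intracellular calcium fluorescence, read kinetically every second over 3 min, reports TRH-evoked signalling in HEK293 cells carrying TRHR. Test compounds were added 5 min ahead of a 1 nM TRH challenge.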

The target is the same in assay [6]. Description: qHTS assay to identify small molecule agonists of the thyrotropin-releasing hormone receptor (TRHR) signaling pathway (AID 1346891; calls by dose curve;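 note: HEK293 cells expressing TRHR with calcium dye readout; series mostly up to about 58 µM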). Put shortly: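 Compounds were tested as agonists at 15 concentrations, in triplicate, on TRHR-Hek293 cells; calcium-sensitive dye fluorescence was recorded for 3 min following addition.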
Assay [7] in a line: Human pregnane X receptor (PXR) small molecule agonists, qHTS cell viability counter screen (AID 1346977). Note: nearly all actives have a fitted effect of over 50% in size. Put shortly: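 Viability counter screen: CellTiter-Fluor signal in PXR-Luc HepG2 cells, 24hr compound exposure, 37C, 5% CO2.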
Assay [8] in a line: qHTS assay to identify small molecule agonists of the progesterone receptor (PR) signaling pathway - cell viability counter screen (AID 1346799; calls by dose curve; note: nearly all actives have a fitted effect of over 45% in size; note: potency is the fitted concentration of half-maximal effect). Put shortly: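 In parallel with the beta-lactamase readout, cytotoxicity toward PR-UAS-bla HEK293T cells was measured by CellTiter-Glo luminescence following 16 hr compound incubation in 2% charcoal-stripped FBS medium.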
Assay [9] can be described thus: qHTS assay to identify small molecule antagonists of the progesterone receptor (PR) signaling pathway - cell viability counter screen (AID 1346798). Note: nearly all actives have a fitted effect of over 50% in size. Note: potency is the fitted concentration of half-maximal effect. Put shortly: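 CellTiter-Glo luminescence; PR-UAS-bla HEK293T, 3,000 cells/well; compound + R5020, 16 hr, 37C/5% CO2; 30 min RT before read.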
Assay [10] in a line: qHTS assay to identify small molecule antagonists of the TGF-beta/Smad signaling pathway - cell viability counter screen (AID 1346824). Note: nearly all actives have a fitted effect of over 50% in size. Put shortly: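 SBE-bla HEK 293T cells were plated overnight at 37 C, then given compounds in DMSO plus TGF-beta1 (added as 0.25 ng/mL solution) for 5 hr. After the bla read, CellTiter-Glo was added to the same wells and luminescence read after 30 min at room temperature.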

Chain of Progesterone receptor (Homo sapiens) (P06401 whole entry, looked up): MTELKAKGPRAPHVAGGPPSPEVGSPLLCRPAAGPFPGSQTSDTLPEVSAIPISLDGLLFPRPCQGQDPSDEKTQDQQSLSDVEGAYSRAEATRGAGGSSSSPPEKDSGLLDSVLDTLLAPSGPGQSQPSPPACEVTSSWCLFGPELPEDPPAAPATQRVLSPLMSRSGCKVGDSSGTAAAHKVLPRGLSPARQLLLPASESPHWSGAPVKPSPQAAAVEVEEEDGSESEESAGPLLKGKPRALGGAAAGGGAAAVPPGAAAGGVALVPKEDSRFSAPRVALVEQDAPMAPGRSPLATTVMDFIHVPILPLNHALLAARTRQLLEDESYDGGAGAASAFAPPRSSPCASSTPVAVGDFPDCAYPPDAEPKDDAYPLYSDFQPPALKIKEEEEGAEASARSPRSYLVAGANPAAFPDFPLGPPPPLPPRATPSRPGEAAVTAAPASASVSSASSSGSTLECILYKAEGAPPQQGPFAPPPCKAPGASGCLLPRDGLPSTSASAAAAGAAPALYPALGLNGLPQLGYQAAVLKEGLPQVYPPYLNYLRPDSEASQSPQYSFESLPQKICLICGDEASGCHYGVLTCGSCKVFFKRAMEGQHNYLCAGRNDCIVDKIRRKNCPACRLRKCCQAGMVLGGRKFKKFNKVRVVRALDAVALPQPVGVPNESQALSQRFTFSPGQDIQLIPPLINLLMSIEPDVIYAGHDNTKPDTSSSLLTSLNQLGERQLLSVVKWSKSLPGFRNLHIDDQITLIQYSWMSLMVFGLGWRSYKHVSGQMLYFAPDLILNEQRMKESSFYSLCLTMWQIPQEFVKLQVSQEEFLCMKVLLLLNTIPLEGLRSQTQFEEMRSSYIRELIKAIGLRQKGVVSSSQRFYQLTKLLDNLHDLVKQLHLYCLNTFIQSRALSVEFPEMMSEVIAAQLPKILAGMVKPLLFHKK
Chain of Thyrotropin-releasing hormone receptor (Homo sapiens) (P34981 whole entry, looked up): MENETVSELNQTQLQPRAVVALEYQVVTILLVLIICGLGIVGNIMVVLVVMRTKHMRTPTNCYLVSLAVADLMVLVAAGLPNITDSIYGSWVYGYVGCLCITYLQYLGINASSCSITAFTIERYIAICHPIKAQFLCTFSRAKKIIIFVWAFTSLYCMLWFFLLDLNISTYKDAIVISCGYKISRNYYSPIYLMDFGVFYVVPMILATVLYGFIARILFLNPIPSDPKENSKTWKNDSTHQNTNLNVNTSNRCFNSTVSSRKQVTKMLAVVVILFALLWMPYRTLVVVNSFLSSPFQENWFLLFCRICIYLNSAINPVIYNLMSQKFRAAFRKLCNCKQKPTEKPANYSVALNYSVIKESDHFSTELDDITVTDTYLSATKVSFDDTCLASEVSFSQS

For the compound `CCC1(c2ccccc2)C(=O)N=C(O)NC1=O` (stereo unspecified), the Potency result in assay [1], in [2] and in [7] was “inactive” in each case. Moreover, the result in assay [3], in [4], in assay [5] and in assay [6] was inactive.
As for `C[N+](C)=CCl`, the Potency entry in [1], in assay [2], in assay [8] and in assay [7] was “inactive” each time. Further, the compound was called inactive in [3], in [4], in assay [5] and in assay [6].
`CCN(CC)c1nc(C)cc(OP(=S)(OC)OC)n1`: the Potency entry in [1], in [9], in [8], in assay [10] and in [7] was “inactive” in each case. Also, the compound was classed as inactive in assay [3], in assay [4], in [5] and in assay [6].
As to `Nc1cc2c3c(c1)C(c1ccccc1)=N[C@@H](NC(=O)c1cccnc1)C(=O)N3CC2`, the Potency result in [1], in assay [2], in [8], in assay [10] and in [7] was “inactive” in each case. Moreover, the compound was classed as inactive in assay [3] and in assay [4].
For the compound `CC1CCC(=O)O1` (stereo unspecified), the Potency result in assay [1], in assay [2], in [8] and in [7] was “inactive” each time. The result in assay [3], in [4], in assay [5] and in assay [6] was inactive.
As for `CCCCCCI`, the Potency result in assay [1], in [2], in assay [9], in [10] and in assay [7] was “inactive” in each case. Besides, the result in assay [3] and in [4] was inactive.
Regarding `C1CCC(C2CCCCC2)CC1`, the Potency entry in [1], in [10] and in [7] was “inactive” throughout. Besides, the Potency in [9] was 15.4 µM (active); in assay [8], 8.63 µM (active). For the same compound, the compound was called inactive in assay [3], in assay [4], in assay [5] and in assay [6].
On to `O=C(Oc1ccc(Br)cc1)N1CCN2CCC1CC2`, for which the Potency entry in assay [1], in assay [2], in [8], in assay [10] and in assay [7] was “inactive” each time. For the same compound, the result in [3], in assay [4], in assay [5] and in assay [6] was inactive.
With `C=CC1CC=CCC1` (stereo unspecified), the Potency entry in assay [1], in assay [2], in assay [8] and in [7] was “inactive” throughout. Also, the outcome in assay [3], in [4] and in assay [6] was inactive.
Turning to `CCN(CC)C(=O)[C@@H]1C=C2c3cccc4[nH]cc(c34)C[C@H]2N(C)C1`, the Potency result in assay [1] and in assay [2] was “inactive” each time. Also, the result in assay [3], in [4], in [5] and in assay [6] was inactive.
In the case of `CC(C)NCC(O)c1ccc(N)c(C#N)c1` (stereo unspecified), the Potency entry in assay [1], in [2], in [8], in assay [10] and in assay [7] was “inactive” each time. The call in assay [3] and in [4] was inactive.
For the compound `O=S(=O)(O)C(F)(F)C(F)(F)C(F)(F)C(F)(F)C(F)(F)C(F)(F)F`, the Potency result in assay [1], in assay [2], in [9], in assay [10] and in [7] was “inactive” in each case. For the same compound, the call in assay [3] and in assay [4] was inactive.
Turning to `CN(N=O)C(N)=O`, the Potency result in assay [1], in assay [2], in [8] and in assay [7] was “inactive” each time. Besides, the compound was called inactive in assay [3], in [4], in assay [5] and in [6].
For the compound `COC(=O)c1c(C(F)F)nc(C(F)(F)F)c(C2=NCCS2)c1CC(C)C`, the Potency entry in assay [1], in assay [9], in [8], in [10] and in [7] was “inactive” throughout. Besides, the outcome in [3], in assay [4], in assay [5] and in [6] was inactive.
Consider `CC(CCc1ccccc1)NC(C)C(O)c1ccc(O)cc1` (stereo unspecified), for which the Potency entry in [1], in assay [9] and in assay [8] was “inactive” throughout. Further, the call in [3] and in assay [4] was inactive.
Take `CSc1nc(N=[N+]=[N-])nc(NC(C)C)n1`: the Potency entry in assay [1], in assay [9], in assay [8], in assay [10] and in assay [7] was “inactive” each time. Besides, the call in [3], in [4], in assay [5] and in assay [6] was inactive.
For `CC1(C(=O)Nc2ccc(O)c(Cl)c2Cl)CCCCC1`, the Potency entry in assay [1], in assay [10] and in assay [7] was “inactive” in each case. Further, the Potency in [2] was 27.3 µM (active). Moreover, the compound was called inactive in [3], in assay [4] and in assay [6].
With `C#CCN1C(=O)COc2cc(F)c(N3C(=O)C4=C(CCCC4)C3=O)cc21`, the Potency result in [1], in assay [2], in assay [10] and in assay [7] was “inactive” each time. For the same compound, the outcome in [3], in assay [4] and in assay [6] was inactive.
For the compound `O=C(NCO)NCO`, the Potency result in [1], in assay [9], in assay [8], in assay [10] and in assay [7] was “inactive” in each case. Besides, the compound was classed as inactive in assay [3] and in assay [4].
As to `CCOC(=O)C(c1c(O)c2ccccc2oc1=O)c1c(O)c2ccccc2oc1=O`, the Potency result in [1], in assay [2], in [9], in assay [10] and in [7] was “inactive” in each case. In addition, the call in assay [3], in assay [4] and in assay [6] was inactive.
Consider `NC(=S)C(N)=S`, for which the Potency result in [1], in [2], in assay [10] and in assay [7] was “inactive” in each case. Also, the call in [3] and in assay [4] was inactive.
Consider `COC(=O)C(c1ccccc1)C1CCCCN1` (stereo unspecified), for which the Potency result in assay [1], in assay [9], in assay [8], in assay [10] and in assay [7] was “inactive” each time. For the same compound, the compound was called inactive in assay [3], in assay [4], in assay [5] and in assay [6].
As to `C[C@]12CC[C@H]3[C@@H](CCC4=CC(=O)CC[C@@]43C)[C@@H]1CC[C@@H]2C(=O)O`, the Potency result in assay [1], in assay [9], in [8], in [10] and in assay [7] was “inactive” throughout. For the same compound, the outcome in assay [3] was inactive.
As to `CCCSP(=O)(OCC)Oc1ccc(Br)cc1Cl` (stereo unspecified), the Potency result in assay [1], in [10] and in assay [7] was “inactive” each time. Besides, in assay [2], the Potency is 11.8 µM (active). The compound was classed as inactive in assay [3], in assay [4], in assay [5] and in assay [6].
Turning to `CCCCOC(=O)c1ccccc1C(=O)O`, the Potency entry in assay [1], in assay [2], in [10] and in assay [7] was “inactive” in each case. The compound was called inactive in assay [3] and in assay [4].
